PAFAH1B3 FP inh: inhibitors of human PAFAH1B3; recombinant PAFAH1B3, FP-rhodamine probe, fluorescence polarization; inhibition, % at 3.39 µM; 340,000 compounds, 0.28% hits;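 active = inhibition above the screen-wide average of all tested compounds plus 3 SD, cut at about 25% in these data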
PAFAH1B2 FP inh: PAFAH1B2 (human) inhibition. AID 492953. P68402. recombinant PAFAH1B2, FP-rhodamine activity probe, fluorescence polarization. 340,000 compounds, 1.2% hits. inhibition, % at 3.39 µM;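 active = inhibition above the mean of all tested compounds plus 3 SD, cut at about 24% in these data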
DSG3 Ab inh: blocks pemphigus antibody binding to human desmoglein-3; binding (percent of control), % at 10 µM; DSG3-coupled beads, scFv-anti-DSG3-GFP binding, flow cytometry; hits give low values; 310,000 compounds, 0.48% hits; P32926;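 active = binding more than 3 SD below its plate's average and above zero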;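 note: hits lower antibody fragment binding to DSG3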
Target sequence (P32926 whole entry, looked up, the tested form may be a part): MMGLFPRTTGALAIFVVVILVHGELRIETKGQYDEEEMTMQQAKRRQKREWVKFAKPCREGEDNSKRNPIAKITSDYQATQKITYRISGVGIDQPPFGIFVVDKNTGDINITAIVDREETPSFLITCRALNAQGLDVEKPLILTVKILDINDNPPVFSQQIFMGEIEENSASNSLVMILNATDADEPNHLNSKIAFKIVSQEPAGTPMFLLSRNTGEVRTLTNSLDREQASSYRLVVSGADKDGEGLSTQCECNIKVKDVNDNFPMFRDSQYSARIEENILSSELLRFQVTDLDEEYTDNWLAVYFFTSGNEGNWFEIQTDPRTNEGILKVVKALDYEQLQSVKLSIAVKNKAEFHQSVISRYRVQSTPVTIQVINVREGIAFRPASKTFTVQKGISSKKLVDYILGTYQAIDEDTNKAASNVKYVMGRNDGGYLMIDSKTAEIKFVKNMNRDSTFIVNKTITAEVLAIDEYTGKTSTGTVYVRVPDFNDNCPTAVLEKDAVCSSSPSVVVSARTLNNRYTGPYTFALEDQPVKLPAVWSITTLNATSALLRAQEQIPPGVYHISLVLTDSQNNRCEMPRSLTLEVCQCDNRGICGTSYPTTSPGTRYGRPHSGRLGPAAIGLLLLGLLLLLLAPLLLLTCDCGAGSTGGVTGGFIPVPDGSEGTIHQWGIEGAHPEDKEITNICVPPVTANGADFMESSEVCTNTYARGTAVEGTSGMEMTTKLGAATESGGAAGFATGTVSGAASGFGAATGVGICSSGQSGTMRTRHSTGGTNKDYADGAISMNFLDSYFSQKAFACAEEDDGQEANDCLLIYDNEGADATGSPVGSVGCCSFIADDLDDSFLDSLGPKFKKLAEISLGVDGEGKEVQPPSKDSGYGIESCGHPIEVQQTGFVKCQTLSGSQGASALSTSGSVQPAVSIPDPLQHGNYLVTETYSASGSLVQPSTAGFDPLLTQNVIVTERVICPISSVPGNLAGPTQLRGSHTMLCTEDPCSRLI
PAFAH2 inh: inhibitors of human PAFAH2; Q99487; recombinant PAFAH2, FP-rhodamine activity probe, fluorescence polarization; inhibition, % at 3.39 µM; 340,000 compounds, 0.99% hits; AID 492956;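 active = inhibition above the mean over all tested compounds plus 3 SD, cut at about 30% in these data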;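 note: inhibitors block probe labeling of enzyme so polarization drops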
PfM18AAP inh: blocks P. falciparum M18 aspartyl aminopeptidase | recombinant PfM18AAP, H-Glu-NHMec fluorogenic cleavage | inhibition, % at 7.35 µM | 290,000 compounds, 1.2% hits;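 active = inhibition above the campaign mean inhibition over all tested compounds plus 3 SD, cut at about 28% in these data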
pPAFAH inh: inhibitors of human plasma PAF acetylhydrolase (pPAFAH); Q13093; recombinant pPAFAH, FP-rhodamine probe fluorescence polarization; inhibition, % at 3.39 µM; 330,000 compounds, 1.5% hits; AID 463082;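 active = inhibition above the mean inhibition across the screen plus 3 SD, cut at about 25% in these data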;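 note: inhibitors block binding of the rhodamine activity-based probe so polarization drops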
Numbers stand for hits; 0 = inactive; ? = inconclusive; - = no result shown. A selection: hits, their analogues and other compounds. The true share with any hit is near 3.8%.

SMILES	PAFAH1B3 FP inh	PAFAH1B2 FP inh	DSG3 Ab inh	PAFAH2 inh	PfM18AAP inh	pPAFAH inh
CCCCNC(=S)Nc1ccccc1Cc1ccccc1	0	0	96	0	0	0
O=C(COC(=O)/C=C/c1cccc(Cl)c1)Nc1ccccc1-c1ccccc1	-	-	-	-	0	0
Cc1c(Cl)ccc2c1NC(=O)[C@]21N[C@@H](CCC(N)=O)[C@H]2C(=O)N(c3ccc(F)cc3)C(=O)[C@H]21	0	0	0	0	0	0
COc1cc(/C=C2/C(=O)c3cccc([N+](=O)[O-])c3C2=O)c(Br)cc1O	40	0	0	40	30	32
CC1CCN(S(=O)(=O)c2cccc(C(=O)NNC(=O)c3ccco3)c2)CC1	0	0	0	0	0	0
COc1ccc(C2=NN(c3nc(-c4ccccc4)c(CC(=O)O)s3)C(c3ccco3)C2)cc1 (stereo unspecified)	0	0	0	0	0	30
Clc1ccc(Br)c(-c2nc3ccccc3[nH]2)c1	-	-	0	-	-	-
COC(=O)c1ccc(NC(=O)C2CC(=O)N(c3ccc(C)cc3)C2)cc1 (stereo unspecified)	0	0	-24.7	0	0	0
CCN(Cc1ccccc1)C(=O)COC(=O)c1cc(S(=O)(=O)Nc2ccccc2OC)ccc1O	0	32	?	0	-	0
Cc1nnc(NC(=O)C2(c3ccccc3)CCOCC2)s1	0	0	-	0	0	0
CC(OC(=O)c1cc(Br)ccc1O)C(=O)Nc1ccc(S(=O)(=O)N2CCCC2)cc1 (stereo unspecified)	0	0	0	0	-	26
O=C(NNc1ccccc1[N+](=O)[O-])Nc1ccc(Cl)c(Cl)c1	0	0	0	0	0	0
COc1ccc(N2CC(O)=C(c3nc(-c4ccccc4)cs3)C2=N)cc1	0	0	43	0	0	0
Cc1ccc(NC(=O)COC(=O)c2ccc3ncsc3c2)c(C)c1	-	-	0	-	-	-
O=C(CSc1nnc(SCc2cccc3ccccc23)s1)N/N=C/c1c[nH]c2ccccc12	0	26	0	0	0	0
COC(=O)CCc1c(C)c(C(=O)c2cc(OC)c(OC)c(OC)c2)c2ccccn12	0	0	0	0	0	0
Cc1ccccc1C1CC(=O)Oc2cc(O)ccc21 (stereo unspecified)	41	34	0	40	-	32
O=C(Nc1ccc(Cl)cc1Cl)c1cc2ccccc2o1	0	0	96	0	0	0
N#CC1=C(N)C2=CCCC[C@H]2[C@H](c2ccc(Br)cc2)C1(C#N)C#N	0	0	0	0	0	28
CCOC(=O)N1CCN(S(=O)(=O)c2ccc(C(=O)N(CCN(C)C)c3nc4ccc(Cl)cc4s3)cc2)CC1	0	0	0	0	0	0
COc1cccc(/C=N/NC(=O)c2cc3c(OC)ccc(OC)c3[nH]2)c1O	40	29	0	0	0	0
COc1ccc(CNC(=O)CSc2nc3ccc(C)cc3[nH]2)cc1	0	29	0	0	0	0
Cc1noc(C)c1C(=O)OCC(=O)Nc1cccc(S(=O)(=O)N(C)C)c1	0	0	0	0	0	0
CCN(CC(=O)Nc1c(F)cccc1F)C(=O)CSCc1ccc(C)cc1	-	-	0	-	-	-
O=C1NC(=NCc2ccccc2)S/C1=C/c1ccc(O)cc1	0	0	0	0	0	29
SMILES	PAFAH1B3 FP inh	PAFAH1B2 FP inh	DSG3 Ab inh	PAFAH2 inh	PfM18AAP inh	pPAFAH inh
CCc1ccc([C@@H]2CC=C(C(=O)O)[C@H](c3ccc(C(C)(C)C)cc3)N2S(=O)(=O)c2ccc(C)cc2)cc1	0	87	0	0	-	0
CN1CCN(C(=O)c2cccc(NS(=O)(=O)c3ccc(Br)cc3)c2)CC1	0	0	0	0	-	0
O=C(O)COCc1nc2ccccc2s1	0	0	0	0	30	0
CCOc1ccccc1N1CC(O)=C(c2nc3ccccc3s2)C1=N	0	0	0	0	0	33
O=C(C[C@H]1C/C=C\CC[C@H](Cc2ccc(F)cc2)C(=O)OC[C@H]2CCCN2C1=O)N[C@@H](CO)Cc1ccccc1	0	0	-	0	-	27
Cc1ccc(C)c(NCC(=O)c2ccc(Cl)cc2)c1	0	0	0	0	28	0
NC(=S)n1[nH]c(-c2ccc([N+](=O)[O-])cc2)c(N=Nc2ccccc2[N+](=O)[O-])c1=O	0	0	0	0	0	-
CCNc1c(N)c(=O)oc2ccccc12	0	0	-	0	0	0
Cc1ccc(S(=O)(=O)N/N=C/c2cccn2-c2ccc(Cl)cc2)cc1	0	54	0	0	0	0
O=C(COC(=O)Cc1ccsc1)NCc1ccc(Cl)cc1	0	0	0	0	0	0
COc1ccc(CNCCCn2cnc3c(SC)ncnc32)cc1	-	-	0	-	-	-
O=C(CCC(=O)OCC(=O)c1ccccc1)Nc1cccc2cccnc12	0	0	8.4	0	0	0
Cc1ccc2c(n1)sc1c(-c3ccc(Br)cc3)c(C#N)c(N)nc12	0	0	74	0	0	0
CCN(CC)S(=O)(=O)c1ccc(NN=C2CCN(C)CC2)c([N+](=O)[O-])c1	0	0	0	0	0	0
O=c1[nH]c(C2CCCN(S(=O)(=O)Cc3ccccc3)C2)nc2c1nnn2Cc1cccc(Cl)c1 (stereo unspecified)	0	0	0	0	0	28
C=CCC1(CC=C)CCCN1C(=O)c1ccc2oc(CCCC)nc2c1	-	-	0	-	-	-
NS(=O)(=O)c1ccc(N/N=C/c2ccc3c(c2)OCO3)c([N+](=O)[O-])c1	0	0	31	0	0	0
Cc1onc(-c2ccccc2)c1C(=O)OCc1nnc(-c2ccc([N+](=O)[O-])cc2)o1	0	0	0	0	-	0
CCOC(=O)C1=CC[C@]2(C)c3c(c4ccccc4n3C)C(=O)C1N2C	0	0	0	0	-	0
CN1CCN(C2=C(Cl)C(=O)C(c3cnc(N4CCCCC4)s3)=C(Cl)C2=O)CC1	0	0	0	0	0	41
CCN(CC)C(=O)Cn1cc(S(=O)(=O)CC(=O)N2CCOCC2)c2ccccc21	0	0	-	0	0	0
COc1cccc(NC(=S)NC(Cc2ccccc2)c2ccccc2)c1 (stereo unspecified)	-	-	0	-	-	-
Cc1ccc(CNC(=O)C2CCC(=O)N(Cc3ccc(Cl)cc3)C2)cc1F (stereo unspecified)	0	0	0	0	0	-
N#C/C(=N\Nc1ccc(Cl)cc1)C(=N)N1CCCCCC1	0	0	0	0	0	0
Cc1c(NC(=O)/C(C#N)=C/c2ccc(-c3cccc(Cl)c3)o2)c(=O)n(-c2ccccc2)n1C	0	0	0	0	0	0
SMILES	PAFAH1B3 FP inh	PAFAH1B2 FP inh	DSG3 Ab inh	PAFAH2 inh	PfM18AAP inh	pPAFAH inh
O=C(O)CN1C(=O)/C(=C/C=C/c2ccccc2)SC1=S	0	0	0	0	0	0
O=C(OCC(=O)C12CC3CC(CC(C3)C1)C2)c1ccc(O)cc1O	0	26.4	0	33.5	-	0
CN(Cc1cnn(-c2ccccc2)c1)C(=O)c1cccc(S(=O)(=O)Nc2ccccc2F)c1	-	-	0	-	-	-
O=C(O)c1cccc(Cn2c(Cl)c(/C=N/NC(=O)c3ccccc3)sc2=O)c1	0	0	0	0	0	0
C=C1CCC[C@]2(C)C[C@H]3OC(=O)C(CNC(C)(CO)CO)[C@H]3CC12 (stereo partly specified)	0	28	0	33	0	0
COCCNc1oc(/C=C/c2ccccc2)nc1C#N	0	0	0	0	0	0

Screening data: PubChem, several laboratories
